What follows are sequences tested on PPARg homodimer (NR concentration 180 nM) (assay: PBM binding z-score (relative to random genomic background probes); higher = stronger binding; sequences stand for … in GC…GCGATTGACAGCGTAGAATGAAGG).
Summary of the method: (§1)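 For binding z-scores, the reference was random background probes on custom Agilent 4×180K protein-binding microarrays. These arrays were incubated 1 h with ligand-free nuclear receptor dimers in PBS pH 7.4, 2% milk, 0.02% Triton X-100, 1 mM DTT, 0.2 mg/mL BSA and 0.4 mg/ml salmon testes DNA. Fluorescence was scanned after antibody detection of each partner (one per run) and regression-normalized.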

Sequence	PBM binding z-score
TCTCGGAGGACACGAAGGTCAGAGCCTTCCAGAG	1.08
ACAGACAGGTGAGTGAAGGTAACGCAGCTGGACG	-0.463
AGTCAAAGTTCAGGACGAGGTATCGTAAAGCACG	1.39
TCTAGTTGGTCACGGCGGTCACACACGACGGGTA	1.16
ACTGACGGGTCAACGAGGTTATAGCACGCGTATA	1.88
TCGAGTAGGTTAGGGGCAATCAGAATGGCGTCGA	1.06
AGAATGAGGTTAAGATCAGCGAAACAGAATACAT	-0.266
TCAGACAAGTGAAGGTAACTCAGGTACGCAGTCG	-0.105
ACTATTAGTTGACTTAGGGCAACCGCTACGACGC	0.236
ATGTGTAGGTTAAGGGTCATTCAGGTTGGTTCGC	4.52
CAAACTCGGTCACGAAAGGTCAAAGTCGAATGAC	7.09
ATATATAGGTTACATCCGGGTCATTCAGGCTATG	2.67
AGAATGAGGTTACCAAAGATCATGGAAACGCTTG	0.294
TTACCAAGCTGAAAGGTCGTTGATGCACGCCTTG	0.193
CTCGAAAGGTCGTGCTCAGCTGAGTATACCAAAC	1.59
ACCGAAAGGTCGACGAGGTGAGTATACACCGTTT	1.27
AGCATGAGGTTATTAAGATCAGGGAATTGCGGTC	0.577
AGAACGAGGGCAATGATTTGATAGCACGGGTGGC	0.437
TCATATAGGTAATACAGGTGACAGTCGGCATCTA	1.04
CCTAGCAGGCCAATCTGGGCCACTCAAGGCTTGA	-0.99

Sequence	PBM binding z-score
CCAAACAGGTGAGAAGGTAACTCAGCCTCGATTA	0.805
GTTAGTTGGTCAGTAAAAGGTCACACACCGGTCG	5.74
TCATATAGGTAAATGCTAGGGGAAAGTCCGATCT	0.609
CCTTACGGTTCACTCCAGGTTATAGCATCGGAGT	1.62
ACTAGCAGGCCAAGTTTGGGTCTCTCAAACAAAG	-1.17
TCGACTAGGTTAGTCGGGGCATTCAGCCAACATA	-0.609
ATCTCTAGGTAACGAAGTTCAGTGAATGCCGAAC	0.161
CATACAGGGTCAGCCAGGCCAGAGTAGGGACGGC	1.27
ATATGAAGGTTAGCTGGGGTCATTCAGACTAGGC	2.53
ATCTCTAGGTAAAGATAGTTCAGCGAATGCAAAT	0.488
TATACAGGGTCAAAGCCCAGAGTACGAATGTCGA	2.91
TCTGCTAAGTCAACGATGGTCAGCTAATCTGCTA	-1.18
ATATGTAGGTTACATCCGGGTTATTCAGGCTATG	3.3
CCTATTACTTGACCATAAGGGCAACCGAAGCTCG	1.41
CCTATTAGTTGACCATAAGGGCGACCGAAGCTCG	2.13
TCTAGTTGGTCACTGAGGTCACACACGACGGGTA	4.13
TCTGCTAGGTCAACGATGGTCAGCTCATCTGCTA	1.9
AGAATGAGGTTATACGCAGATCAGGGAAGAAAGT	0.831
TCTATTAGTTGTTTAGGGCAACCGAAACAGCGGA	0.794
CCCGACAGGTGAAAGGTAACTCAGTCTGGTACGC	0.815

These sequences were tested on PXR:RXRa (NR concentration 270 nM, RXRa partner concentration 90 nM) in the same assay as above.
Summary of the method: as §1

Sequence	PBM binding z-score
TCTCGGAGGACACGAAGGTCAGAGCCTTCCAGAG	2.11
ACAGACAGGTGAGTGAAGGTAACGCAGCTGGACG	-0.245
AGTCAAAGTTCAGGACGAGGTATCGTAAAGCACG	2.32
TCTAGTTGGTCACGGCGGTCACACACGACGGGTA	0.555
ACTGACGGGTCAACGAGGTTATAGCACGCGTATA	4.39
TCGAGTAGGTTAGGGGCAATCAGAATGGCGTCGA	0.437
AGAATGAGGTTAAGATCAGCGAAACAGAATACAT	0.978
TCAGACAAGTGAAGGTAACTCAGGTACGCAGTCG	0.509
ACTATTAGTTGACTTAGGGCAACCGCTACGACGC	0.0683
ATGTGTAGGTTAAGGGTCATTCAGGTTGGTTCGC	5.44
CAAACTCGGTCACGAAAGGTCAAAGTCGAATGAC	6.39
ATATATAGGTTACATCCGGGTCATTCAGGCTATG	4.12
AGAATGAGGTTACCAAAGATCATGGAAACGCTTG	1.8
TTACCAAGCTGAAAGGTCGTTGATGCACGCCTTG	1.72
CTCGAAAGGTCGTGCTCAGCTGAGTATACCAAAC	2.99
ACCGAAAGGTCGACGAGGTGAGTATACACCGTTT	2.93
AGCATGAGGTTATTAAGATCAGGGAATTGCGGTC	1.29
AGAACGAGGGCAATGATTTGATAGCACGGGTGGC	0.447
TCATATAGGTAATACAGGTGACAGTCGGCATCTA	0.765
CCTAGCAGGCCAATCTGGGCCACTCAAGGCTTGA	-1.04

Sequence	PBM binding z-score
CCAAACAGGTGAGAAGGTAACTCAGCCTCGATTA	-0.406
GTTAGTTGGTCAGTAAAAGGTCACACACCGGTCG	5.26
TCATATAGGTAAATGCTAGGGGAAAGTCCGATCT	0.434
CCTTACGGTTCACTCCAGGTTATAGCATCGGAGT	3.53
ACTAGCAGGCCAAGTTTGGGTCTCTCAAACAAAG	-0.733
TCGACTAGGTTAGTCGGGGCATTCAGCCAACATA	0.117
ATCTCTAGGTAACGAAGTTCAGTGAATGCCGAAC	1.14
CATACAGGGTCAGCCAGGCCAGAGTAGGGACGGC	2.5
ATATGAAGGTTAGCTGGGGTCATTCAGACTAGGC	6.56
ATCTCTAGGTAAAGATAGTTCAGCGAATGCAAAT	0.995
TATACAGGGTCAAAGCCCAGAGTACGAATGTCGA	3.69
TCTGCTAAGTCAACGATGGTCAGCTAATCTGCTA	-0.538
ATATGTAGGTTACATCCGGGTTATTCAGGCTATG	1.2
CCTATTACTTGACCATAAGGGCAACCGAAGCTCG	0.749
CCTATTAGTTGACCATAAGGGCGACCGAAGCTCG	0.235
TCTAGTTGGTCACTGAGGTCACACACGACGGGTA	4.97
TCTGCTAGGTCAACGATGGTCAGCTCATCTGCTA	1.71
AGAATGAGGTTATACGCAGATCAGGGAAGAAAGT	1.14
TCTATTAGTTGTTTAGGGCAACCGAAACAGCGGA	0.621
CCCGACAGGTGAAAGGTAACTCAGTCTGGTACGC	0.798

Reference: the supplement of paper PMC6555819
